Measured values reported in PubChem BioAssay (NCI).
Compounds without any hit were thinned out: in the full panel of roughly 79,000, 15% have a hit. A number with no mark means an inactive call. Calls of active or inactive are those of the source. Rule as the data show it: active = growth inhibition above about 70%; inactive = the rest.

Legend:
[1] = NCI Yeast Anticancer Drug Screen. Data for the rad50 strain (AID 155);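 also: 0% = growth of vehicle-only cultures of the same strain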; details: S. cerevisiae rad50 strain growth inhibition, stronger effect = higher value
Summary of the method: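 Growth of the mutant yeast was measured after compound exposure and referenced to vehicle-treated cultures.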

[2] = NCI Yeast Anticancer Drug Screen. Data for the mec2-1 strain (AID 157); details: S. cerevisiae mec2-1 strain, stronger effect = higher value
Summary of the method: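 Yeast mec2-1 mutant treated with compound. Readout: growth inhibition vs vehicle controls.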

[3] = NCI Yeast Anticancer Drug Screen. Data for the sgs1 mgt1 strain (AID 161);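 also: 0% = growth of cultures given vehicle only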; details: S. cerevisiae sgs1 mgt1 strain, stronger effect = higher value
Summary of the method: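 Genetically altered yeast, compound exposure, growth inhibition relative to vehicle.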

[4] = NCI Yeast Anticancer Drug Screen. Data for the cln2 rad14 strain (AID 165);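 also: 0% = growth equal to vehicle treated cultures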; details: S. cerevisiae cln2 rad14 strain, stronger effect = higher value
Summary of the method: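 cln2 rad14 yeast strain; compound exposure; growth inhibition read vs vehicle controls.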

[5] = NCI Yeast Anticancer Drug Screen. Data for the bub3 strain (AID 167); details: S. cerevisiae bub3 mutant strain, stronger effect = higher value
Summary of the method: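 Whole-cell yeast assay. The mutant strain was incubated with compounds, and growth inhibition was determined by comparison with vehicle-treated cells.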

[6] = NCI Yeast Anticancer Drug Screen. Data for the mlh1 rad18 strain (AID 175); details: S. cerevisiae mlh1 rad18 strain growth inhibition, stronger effect = higher value
Summary of the method: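 Yeast w/ defined DNA-repair lesions; compound exposure; growth vs vehicle controls → % inhibition.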

[7] = at 5.0 µM (retest, dose inferred, filed as 0.5)
[8] = at 50.0 µM (retest, dose inferred, filed as 5.0)

| SMILES | growth inhibition [1, 7] | growth inhibition [1, 8] | growth inhibition ([1]; at 50.0 µM) | growth inhibition [2, 7] | growth inhibition [2, 8] | growth inhibition ([2]; at 50.0 µM) | growth inhibition [3, 7] | growth inhibition [3, 8] | growth inhibition ([3]; at 50.0 µM) | growth inhibition [4, 7] | growth inhibition [4, 8] | growth inhibition ([4]; at 50.0 µM) | growth inhibition [5, 7] | growth inhibition [5, 8] | growth inhibition ([5]; at 50.0 µM) | growth inhibition [6, 7] | growth inhibition [6, 8] | growth inhibition ([6]; at 50.0 µM) |
| --- | --- | --- | --- | --- | --- | --- | --- | --- | --- | --- | --- | --- | --- | --- | --- | --- | --- | --- |
| N#CC(I)CS(=O)(=O)c1ccccc1 (configuration not stated) | 99% (active) | 99% (active) | 54.7% | 100% (active) | 99% (active) | 98.7% (active) | 99% (active) | 99% (active) | 99.3% (active) | 99% (active) | 99% (active) | 55% | 99% (active) | 99% (active) | 45.4% | 99% (active) | 98% (active) | 42.7% |
| O=C(c1ccccc1)C(Br)[N+](=O)[O-] (configuration not stated) | 99% (active) | 99% (active) | 99.7% (active) | 99% (active) | 99% (active) | 99.7% (active) | 99% (active) | 100% (active) | 99.7% (active) | 93% (active) | 99% (active) | 99.7% (active) | 100% (active) | 100% (active) | 99.8% (active) | 99% (active) | 99% (active) | 99.7% (active) |
| CCCCCCCCCCCC[n+]1ccc(CCCCCCCCC)cc1 | 99% (active) | 99% (active) | 99% (active) | 100% (active) | 99% (active) | 99.3% (active) | 100% (active) | 99% (active) | 99.5% (active) | 98% (active) | 99% (active) | 98.5% (active) | 100% (active) | 99% (active) | 98.8% (active) | 99% (active) | 99% (active) | 97.6% (active) |
| O=C(CCl)N1c2ccccc2Sc2c1ccc1ccccc21 | 25% | 90% (active) | 82.7% (active) | 39% | 90% (active) | 63.9% | 47% | 94% (active) | 90.6% (active) | 20% | 69% | 19.8% | 56% | 91% (active) | 72.2% (active) |  |  |  |
| O=C1c2ccccc2C(=O)c2c(O)c(Cl)cc(O)c21 | 3% | 20% | 15.9% | 2% | 26% | 1.3% | 7% | 71% (active) | 38.3% | 5% | 9% | -55.6% | 4% | 38% | -2.2% |  |  |  |
| c1ccc(-c2cc3cc4ccccc4cn3c2)cc1 | 58% | 93% (active) | 83.8% (active) | 43% | 94% (active) | 83.8% (active) | 52% | 97% (active) | 88.8% (active) | 35% | 84% (active) | 82.8% (active) | 53% | 97% (active) | 86.3% (active) | 61% | 95% (active) | 86.7% (active) |
| c1csc(-c2[nH]nc3c2CCc2ccccc2-3)c1 | 19% | 97% (active) | 98.3% (active) | -13% | 97% (active) | 96.6% (active) | -2% | 98% (active) | 97.6% (active) | -6% | 96% (active) | 98.5% (active) | 18% | 98% (active) | 97.1% (active) | -3% | 97% (active) | 98.8% (active) |
| Cc1cc(C)c([I+]c2c(C)cc(C)cc2C)c(C)c1 | 10% | 95% (active) | 57.8% | 20% | 97% (active) | 73.4% (active) | 9% | 95% (active) | 60.6% | 16% | 97% (active) | 56.6% | 52% | 98% (active) | 60% |  |  |  |
| COC(=O)c1nc(=S)[nH]c(C(=O)OC)c1C(=O)c1ccc(Cl)c(Cl)c1 | -8% | 98% (active) | 99.5% (active) | -1% | 98% (active) | 99% (active) | 7% | 98% (active) | 99.3% (active) | 4% | 95% (active) | 98.5% (active) | 0% | 98% (active) | 98.2% (active) | 11% | 99% (active) | 99.2% (active) |
| O=[N+]([O-])c1ccc(Oc2ccccc2Cl)c([N+](=O)[O-])c1 | 13% | 96% (active) | 4.1% | -25% | 95% (active) | 38.1% | 27% | 97% (active) | 63.1% | 3% | 86% (active) | 17.9% | 7% | 97% (active) | 44.7% | 29% | 97% (active) | 72.7% (active) |
| O=C(Cc1nc2cc(Cl)c(Cl)cc2nc1CC(=O)c1cccnc1)c1cccnc1 | -7% | 96% (active) | 96.3% (active) | -17% | 96% (active) | 98.2% (active) | -12% | 97% (active) | 92.6% (active) | -5% | 98% (active) | 94.3% (active) | -1% | 98% (active) | 95.4% (active) | -2% | 98% (active) | 97.8% (active) |
| OC(c1cc(-c2ccc(C(F)(F)F)cc2)nc(C(F)(F)F)c1)C1CCCCN1 (configuration not stated) | 23% | 39% | 56.1% | 24% | 35% | 76.2% (active) | 33% | 60% | 45.5% | 31% | 7% | 25.7% | 11% | 36% | 33.5% | 34% | 65% |  |
| N#Cc1c2ccccc2nc2ccccc12 | 37% | 45% | 85.9% (active) | 21% | 19% | 16.9% | -1% | 37% | 30.1% | 2% | 3% | 19.6% | 5% | 12% | 28.4% | 1% | 17% | 74.2% (active) |
| NC(=S)Nc1ccc2c(c1)Cc1ccccc1-2 | 2% | 29% | 64.5% | -4% | 3% | -0.4% | 2% | 23% | 59.9% | -5% | -10% | 23.4% | 0% | 58% | 47% | 7% | 38% | 60.4% |
| Cc1cc(C(N)=O)cc(C)c1C(=O)OCCCl | -4% | -1% | 31.7% | -5% | -2% | 66.4% | -4% | -2% | -4.05% | -3% | -8% | -114% | -2% | -2% | 51.9% | -57% | 0% | 58.1% |
| CCN(CC)c1ccc(/C=C\C(=O)c2ccc(NC(C)=O)cc2)cc1 | -22% | -8% | 22.8% | -14% | -21% | 55.4% | -13% | -2% | 52% | -11% | -10% | 28.6% | -12% | -4% | 76.8% (active) | -21% | -9% | 52% |
| COc1c(/C=C/C=O)cc2c(c1OC)OCO2 | 26% | 73% (active) | -1.75% | 17% | 40% | -6.3% | 31% | 57% | 19.1% | 27% | 50% | 20.4% | 21% | 54% | 13.5% | 25% | 61% | -11.8% |
| CCN1CCCC(Nc2cc(C)nc(/N=C(/N)Nc3ccc(Cl)c(Cl)c3)n2)C1 (configuration not stated) | 48% | 96% (active) | 90% (active) | 32% | 98% (active) | 92% (active) | 48% | 97% (active) | 86.7% (active) | 55% | 86% (active) | 82.7% (active) | 29% | 96% (active) | 83.6% (active) |  |  |  |
| CCCCCCCCCCCCN1C(C)=CS/C1=C\C=C\c1scc(C)[n+]1CCCCCCCCCCCC | 9% | 94% (active) | 88% (active) | -4% | 97% (active) | 89.2% (active) | 18% | 96% (active) | 84.7% (active) | 4% | 91% (active) | 85% (active) | 23% | 95% (active) | 85% (active) | 1% | 93% (active) | 83% (active) |
| Nc1cc(-c2ccccc2)ccc1O | 5% | 63% | 98.7% (active) | -2% | 80% (active) | 97.9% (active) | 5% | 37% | 93.6% (active) | -3% | 6% | 79.1% (active) | 0% | 29% | 99.1% (active) | 8% | 89% (active) | 99.5% (active) |
